# Screening results (PubChem)
# 4MU fluor: compounds fluorescent in 4-MU spectral region | compound autofluorescence, 340/450 nm, 4-MU equivalents; stronger effect = higher value | max dye-equivalent concentration, M | hit rate 11% among 59,000 | AID 589; in the data active = max dye-equivalent concentration above about 10 nM; inconclusive = mostly about 1.1 nM to 9.6 nM
#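 Compounds in 100 mM Tris, pH 8.0, sat 15 min at room temperature before fluorescence was read at 340 nm excitation/450 nm emission; a per-plate six-point 4-MU standard curve converted signals to dye-equivalent concentration at each compound concentration.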
# HSD17B inh: blocks hydroxysteroid 17-beta dehydrogenase activity. Potency, µM (top dose mostly 57.1 µM), without a hit: top-dose activity change, negative = inhibition, actives largely listed as inhibitors. hit rate 7.6% among 75,000. AID 893. recombinant HSD17B10, NADH fluorescence kinetic. Q99714;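 also: the protocol describes HADH2 (HSD17B10) and not the HSD17B4 of the title; potency is read from the fitted curve at half-maximal effect; % is scaled to controls: 0 for no effect and ±100 for the full control effect; nearly all actives have a fitted effect of over 70% in size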
#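 Activity followed as NADH fluorescence increase (ex 360, em 450 nm) every 30 seconds for 4 min, using final 90 uM beta-hydroxybutyryl CoA and 1 mM NAD+. Recombinant His-tagged enzyme, 20 nM, pH 9.0 Tris buffer, 15 min compound preincubation.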
# HADH2 inh: inhibitors of human HADH2 dehydrogenase; Q99714; recombinant HADH2, NADH fluorescence, beta-hydroxybutyryl-CoA; hit rate 3.4% among 73,000; Potency, µM (titrated, usually from 57.1 µM), without a hit: at the top dose activity change, negative = inhibition, actives largely listed as inhibitors; AID 886; also: potency is read from the fitted curve at half-maximal effect; % is scaled to controls: 0 for no effect and ±100 for the full control effect; nearly all actives have a fitted effect of over 60% in size
# Target sequence (Q99714 whole entry, looked up, one chain of several): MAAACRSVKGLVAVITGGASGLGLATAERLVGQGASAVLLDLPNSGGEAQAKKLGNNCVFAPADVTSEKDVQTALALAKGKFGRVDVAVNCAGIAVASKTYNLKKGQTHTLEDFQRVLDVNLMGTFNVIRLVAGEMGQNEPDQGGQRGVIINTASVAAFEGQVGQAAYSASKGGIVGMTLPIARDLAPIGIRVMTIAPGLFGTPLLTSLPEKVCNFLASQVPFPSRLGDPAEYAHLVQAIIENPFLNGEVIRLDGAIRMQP
#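 Read-out: 360 nm excitation, 450 nm emission, kinetic over 4 min. Conditions: His-tagged human HADH2 20 nM, pH 9.0 Tris with Tween-20, 1 mM NAD+, 90 uM beta-hydroxybutyryl-CoA.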
# A350 fluor: compound fluoresces in the Alexa 350 spectral region. Compound autofluorescence, 340/450 nm, Alexa 350 dye-equivalents; stronger effect = higher value. max dye-equivalent concentration, M. hit rate 11% among 59,000. AID 590; in the data active = max dye-equivalent concentration above about 10 nM; inconclusive = mostly about 1.1 nM to 9.6 nM
# CRE Fsk mod: CRE-bla signaling modulation under forskolin stimulation; hit rate 2.5% among 71,000; Potency, µM (highest dose often 38.2 µM), for the others: at the highest dose activity change, negative = inhibition, hits mostly activators; CHO CRE-bla reporter (cAMP response element driving beta-lactamase), forskolin EC10, beta-lactamase ratio; AID 662; active = well fitted activation curve with a large enough effect in the signal ratio, with a control signal flat, not every such curve was filed as active; inconclusive = small, poorly fitted or top-dose-only effect, or effect the other way, or a change in a side signal; the % refers to the signal ratio; also: potency is read from the fitted curve at half-maximal effect; % of control where 0% means no effect
#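 Reporter-gene assay: CHO cells with beta-lactamase behind cAMP responsive elements, co-treated with compound and EC10 NKH 477 for 3 hours at 37 degrees Celsius. Activity came from the 460/530 nm CCF4 emission ratio.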
# AID923: qHTS Assay for Allosteric/Competitive Inhibitors of Caspase-1: Spectroscopic Profiling in AFC Spectral Region. compound fluorescence, AFC spectral region (405/520 nm). Potency, µM (top dose mostly 57.5 µM), for inactives: top-dose fluorescence increase, most hits filed as activators. hit rate 1.1% among 75,000. AID 923, 2007; also: potency is read from the fitted curve at half-maximal effect; 0% is about no effect
#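 Compound autofluorescence profiled at 405 nm ex/520 nm em during kinetic caspase 1 run (50 nM enzyme, 5 uM Ac-WEHD-AFC, HEPES pH 7.5, 10 mM DTT). Titration up to 57 uM; baseline from regression intercept, normalized to AFC standard curve.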
# An asterisk follows results filed as active; i = inactive; ? = inconclusive; . = not tested or not shown; ! = not confirmed by another sample; [ ] = remark or other dose. Compounds with a hit are over-represented: about 14% of the library has one in this group of screens. Unless noted, calls follow the shape of the dose curve; as a rule, active = well fitted curve in the direction sought with a large enough effect; inconclusive = small, poorly fitted or top-dose-only effect, or another doubt; inactive = no such curve, though single readings can be large; an effect the other way counts as inactive or inconclusive.
SMILES,4MU fluor,HSD17B inh,HADH2 inh,A350 fluor,CRE Fsk mod,AID923
O=C(OCc1nnc(-c2ccccc2)o1)c1ccc(S(=O)(=O)NCc2ccco2)cc1,i,-25%,19%,i,10%,0%
COc1cccc(OCCn2cc(C(=O)c3ccco3)c3ccccc32)c1,1.6e-08M*,?,-21%,1.3e-08M*,18%,1%
CC(=O)c1c(COC(=O)c2cccnc2)nc2ccccc2[n+]1[O-],?,1%,2%,1.7e-08M*,?,0%
Cn1c(Cn2c(=O)sc3ccccc32)nnc1SCC(=O)NCc1ccc2c(c1)OCO2,.,2%,0%,.,1%,2%
O=C(COC(=O)c1ccco1)Nc1ccc(Br)cc1,?,4%,-10%,?,-4%,-3%
CSc1ccccc1C(=O)NCCSC(C)(C)C,i,8%,14%,i,0%,0%
Oc1ccc(CN2CCCCC2)nc1-c1ccccc1,4.4e-08M*,32µM*,?,5.4e-08M*,-17%,0%
c1ccc(Cn2nnc3c(N4CCc5ccccc54)ncnc32)cc1,1.1e-06M*,?,25µM*,8.5e-07M*,0%,0%
CCOc1ccc(-n2c(=O)[nH]cc(C(=O)N3CCCc4ccccc43)c2=O)cc1,?,2%,7%,?,?,1%
Oc1c(CN2CCOCC2)cc(COCc2ccccc2)c2cccnc12,i,13%,7%,i,?,0%
OCCn1c(CSc2nnc(-c3ccco3)n2-c2ccccc2)nc2ccc(Cl)cc21,i,32µM*,4%,i,0.2µM*,0%
CS(=O)(=O)NCCCc1ccccc1,.,1%,4%,.,-8%,0%
Cc1ccnc2nc(C(=O)OCCOc3ccccc3)nn12,i,7%,1%,i,?,0%
CCN(CC)C(=O)C1CC(=O)N(c2ccc(F)c(Cl)c2)C1 (stereo unspecified),i,9%,-6%,i,0%,1%
Cc1ncc([N+](=O)[O-])n1C[C@H](O)CCl,3.7e-08M*,-3%[25.6 µM],-8%[25.6 µM],3.2e-08M*,-5%[17.1 µM],-1%[25.7 µM]
Cc1cc(C)c(Cn2c(=O)n(CCCC(=O)NCc3ccco3)c(=O)c3ccccc32)c(C)c1,i,-6%,6%,i,10µM*,-1%
COc1ccc(-c2nc(CS(=O)CC(=O)NCCCN3CC(C)CC(C)C3)c(C)o2)cc1OC (stereo unspecified),i,25µM*,-7%,i,8%,0%
c1ccc(CN2CCN(c3nc(-c4ccccc4)nc(-n4ccnc4)n3)CC2)cc1,i,-9%,-8%,i,?,0%
Cc1cccn2c(=O)c3cc(C(=O)N4CCc5ccccc54)n(C)c3nc12,1.1e-07M*,?,10%,1.1e-07M*,?,8%
O=C(c1ccccc1Cl)N1CCN(c2ccccn2)CC1,?,32µM*,17%,?,-3%,0%
O=C(NCc1ccc(F)cc1)C1CCCN(C(=O)Nc2ccccc2)C1 (stereo unspecified),i,-1%,3%,i,-9%,-1%
CCOc1cccc2cc(-c3cn4cc(C)ccc4n3)c(=O)oc12,5.2e-08M*,?,14%,5.5e-08M*,1µM*,4%
CCOC(=O)c1[nH]c2cc(OC)c(OC)cc2c1NC(=O)CN(C)C1CCCCC1,?,3.2µM*,-10%,?,?,0%
O=C(c1cccnc1)N1CCN(S(=O)(=O)c2ccc(S(=O)(=O)N3CCCC3)cc2)CC1,i,-3%,11%,i,4%,-1%
COc1ccc(-c2nc3c(Br)c(N)c(Br)cc3o2)cc1,5.8e-07M*,.,.,6e-07M*,.,.
SMILES,4MU fluor,HSD17B inh,HADH2 inh,A350 fluor,CRE Fsk mod,AID923
O=C(CN1CCN(c2ccccn2)CC1)NC1CCCC1,i,4%,-3%,i,-1%,1%
Cn1cccc1C(=O)N1CCC2(CC1)CCN(c1ccccn1)CC2,i,32µM*,-3%,i,-6%,1%
CC1CC(C)CN(C(=O)CCCn2c(=S)[nH]c3ccccc3c2=O)C1 (stereo unspecified),i,-15%,?,?,27%,2%
Cc1ccc(-c2nc3ncccc3o2)cc1NC(=O)c1cc2ccccc2o1,.,i,-3%[11.4 µM],.,?,2%
NC(=O)NC(=O)COC(=O)c1ccccc1Oc1ccccc1,i,5%,4%,i,3%,1%
CSc1ccc2c(c1)[C@H](N1CCN(C)CC1)Cc1ccccc1S2,1.6e-07M*!,37%,-1%,1.4e-07M*!,-9%,1%
CC1CCN(C(C(=O)Nc2ccc3c(c2)OCO3)c2ccccc2)CC1 (stereo unspecified),.,4%,-6%,.,-8%,-5%
COc1ccc(N(CC(=O)NC2CCCCCC2)S(=O)(=O)c2c(C)nn(C)c2C)cc1,i,1%,-4%,i,-12%,-3%
COc1ccc(C2C3=C(CCCC3=O)Nc3nc(C(F)(F)F)nn32)cc1OC (stereo unspecified),8e-08M*,25µM*,-27%,7.2e-08M*,?,-1%
CNC(=O)CSc1nnc(-c2ccncc2)n1Cc1ccccc1,?,11%,2%,?,1%,1%
Cc1nc2sc(C(=O)O)c(N)c2c2c1COC(C)(C)C2,?,5%,-10%,?,?,5%
Cc1c(/C(O)=C2/C(=O)C(=O)N(CCN3CCOCC3)C2c2cccnc2)cnn1-c1ccccc1 (stereo unspecified),i,.,.,i,.,.
CCN1C(=O)[C@@H]2[C@H]3C(=CC[C@@H]2C1=O)C1(OCCCO1)[C@H]1O[C@@H]1[C@H]3O,.,-22%[11.4 µM],0.79µM*,.,.,0%[11.5 µM]
Cc1nnc(SCCn2c(N3CCC(C)CC3)nc3c2c(=O)n(C)c(=O)n3C)s1,i,5%,5%,?,?,0%
CC(C)c1nc(N2CCN(C(=O)c3ccccc3)CC2)c(C#N)c2c1COC(C)(C)C2,5.1e-08M*,5µM*,5%,4.8e-08M*,?,1%
CCN(CC)CCCN(Cc1cc2cc3c(cc2[nH]c1=O)OCCO3)C(=O)Nc1ccc(F)cc1,1.8e-07M*,25µM*,2%,1.5e-07M*,?,3%
CCOC(=O)c1[nH]c2cc3c(cc2c1NC(=O)CN1CCC2(CC1)OCCO2)OCO3,1.5e-07M*,.,.,1.8e-07M*,.,.
O=C(O)C1CCN(c2nc(-c3ccccc3)nc3c2oc2ccccc23)CC1,?,-9%,-3%,?,?,3%
CCOC(=O)c1[nH]c2ccccc2c1NC(=O)CN1CCCCC1,i,-25%,1%,i,5%,-1%
CC1=C(CCC(=O)O)c2cc3nc(cc4[nH]c(cc5[nH]c(cc1n2)c(C)c5C(C)O)c(C)c4C(C)O)C(C)=C3CCC(=O)O (stereo unspecified),.,25µM*,.,.,.,1%
